MITF inh: human MITF inhibition, primary screen | O75030 | AlphaScreen MITF homodimerization, bead proximity signal | inhibition, % at 2.6 µM | 650,000 compounds, 0.91% hits | AID 1259374; in the data active means inhibition above about 50%
TEAD-YAP inh: TEAD-YAP interaction inhibition. inhibition, % at 9.12 µM. HEK-TIYL cells, TEAD-Gal4/YAP UAS-luciferase luminescence. 640,000 compounds, 1.4% hits; in the data active means inhibition above about 32%
FBW7 act: human FBW7 E3 ligase activation, primary screen; 650,000 compounds, 0.13% hits; normalized activity (activation), % at 26.1 µM; AlphaScreen FBW7–phospho-cyclin E peptide binding, activator screen; Q969H0; in the data active means normalized activity above about 1.9%;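 further: purified mutant Fbw7 with reduced substrate affinity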
GPR151 ag: human GPR151 activation; activation, % at 11.2 µM; Q8TDV0; 650,000 compounds, 1% hits; PathHunter beta-arrestin GPR151 cells, luminescence; AID 1508602; in the data active means activation above about 4.9%
Target sequence (Q8TDV0 whole entry, looked up): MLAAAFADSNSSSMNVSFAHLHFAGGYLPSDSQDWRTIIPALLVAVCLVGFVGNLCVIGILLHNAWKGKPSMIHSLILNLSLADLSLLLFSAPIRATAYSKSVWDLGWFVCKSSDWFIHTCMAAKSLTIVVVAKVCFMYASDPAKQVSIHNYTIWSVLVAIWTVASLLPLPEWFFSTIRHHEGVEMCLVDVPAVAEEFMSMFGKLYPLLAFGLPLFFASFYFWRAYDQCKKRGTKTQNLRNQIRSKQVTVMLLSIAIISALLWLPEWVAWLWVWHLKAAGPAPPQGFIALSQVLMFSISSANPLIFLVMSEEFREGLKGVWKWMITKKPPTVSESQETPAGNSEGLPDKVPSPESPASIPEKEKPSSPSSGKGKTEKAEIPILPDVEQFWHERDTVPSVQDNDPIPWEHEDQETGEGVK
GPR151 conf act: confirmation of human GPR151 activators. shares compounds with GPR151 ag. GPR151 PathHunter beta-arrestin cells, luminescence, 90 min; % of EA-reagent control over plate median. activation, % at 11.2 µM. 6,700 tested, under 10 active;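 active means mean percent activation across replicates above the confirmation screen cutoff of 4.91%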
GPR119 ag: GPR119 activation, counter-screen for GPR151 activators; 6,700 compounds, 0.3% hits; shares compounds with GPR151 ag; activation, % at 11.2 µM; AID 1508611; GPR119 PathHunter beta-arrestin cells, luminescence, 90 min; 0 = compound-well median, 100 = enzyme-acceptor control;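 active means mean percent activation in the counterscreen above 29.09%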;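 further: counterscreen on off-target GPR119 to flag nonselective hits from the GPR151 activator screen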
Of the large screens only hits and unclear results are named; the others gave an inactive call (follow-up assays come after a bar, where shown). Only some compounds are listed: those with a hit (about 3.5% of all), similar ones and a draw of the others.

CCOC(=O)C(=CNc1ccccc1[N+](=O)[O-])C(=O)OCC	none
NC(=O)CN1CCN(C(=O)c2ncoc2-c2ccccc2Cl)CC1	none
COCCN(CCOC)C(=O)c1c[nH]c2ccc(S(=O)(=O)N(C)c3ccc(Br)cc3)cc2c1=O	none
Cc1cc(C(=O)Nc2ccc(Br)c(C)n2)ccc1[N+](=O)[O-]	GPR151 ag 5.0 | GPR151 conf act inactive | GPR119 ag inactive
CC(C)c1c(C#N)c(N)nc(SCC(=O)c2ccccc2)c1C#N	none
COC(=O)CC(NC1CCN(c2ccc(CC(=O)N3CCCC3)cc2)CC1)C(=O)OC (stereo unspecified)	GPR151 ag 6.1 | GPR151 conf act inactive | GPR119 ag inactive
NC(=O)C1CCCN(C(=O)Nc2ccc(F)cc2F)C1 (stereo unspecified)	none
CCC(C)CN1CCC(N(C)CC(=O)OC)CCC1=O (stereo unspecified)	none
COc1ccccc1N1CCN(C2CCCN(C(=O)C3CCCCC3)C2)CC1 (stereo unspecified)	none
CCN1C(=O)[C@H]2[C@H]3[C@H](O)[C@H](O)C/C(=N\NC(=O)OCc4ccccc4)[C@@H]3CC[C@H]2C1=O	GPR151 ag 5.0 (no result: TEAD-YAP inh) | GPR151 conf act inactive | GPR119 ag inactive
NC(=O)COC(=O)c1cccc(S(=O)(=O)N2CCCc3ccccc32)c1	GPR151 ag 6.1 | GPR151 conf act inactive | GPR119 ag inactive
Cc1ccc(NC(=O)Nc2nnc(N3CCCCC3)s2)c(C)c1	GPR151 ag 7.4 | GPR151 conf act inactive | GPR119 ag inactive
CCOC(=O)c1c(NC(=O)c2ccc([N+](=O)[O-])cc2)sc(C(=O)OC)c1C	GPR151 ag 5.3 | GPR151 conf act inactive | GPR119 ag inactive
COC(=O)c1cccc(C(=O)N2CCC[C@@H]3CN(C(=O)C(C)C)CC[C@H]32)c1	GPR151 ag 7.1 | GPR151 conf act inactive | GPR119 ag inactive
CC(=O)NCCNC(=O)c1ccc(Br)s1	GPR151 ag 6.0 | GPR151 conf act inactive | GPR119 ag inactive
Cn1nnc2c(N3CCC4(CC3)OCCO4)nc(Cc3ccc(Cl)cc3Cl)nc21	GPR151 ag 6.8 | GPR151 conf act inactive | GPR119 ag inactive
COc1ccccc1-n1c(SCC(=O)N(c2ccccc2)C(C)C)nc2sc3c(c2c1=O)CCCC3	none
COc1cccc(/C=N/NC(=O)C(=O)NCC(C)C)c1O	GPR151 ag 30 | GPR151 conf act inactive | GPR119 ag inactive
Cc1cc(C(=O)Nc2cccc(NC(=O)c3ccccc3)c2)ccc1[N+](=O)[O-]	GPR151 ag 6.3 | GPR151 conf act inactive | GPR119 ag inactive
O=C(CS(=O)(=O)c1ccccc1)Nc1nc(-c2ccc(F)cc2)cs1	GPR151 ag 9.7 | GPR151 conf act inactive | GPR119 ag inactive
O=c1[nH]c2ccc(S(=O)(=O)NCc3ccco3)cc2o1	GPR151 ag 6.0 | GPR151 conf act inactive | GPR119 ag inactive
CCOC(=O)CSc1ccc(C(=O)N(CC)CC)cc1[N+](=O)[O-]	GPR151 ag 6.8 | GPR151 conf act inactive | GPR119 ag inactive
O=C(c1ccncc1)N1CCN(CCc2ccccc2)CC1	none
Cc1nn(CC(=O)Nc2ccc(O)cc2)c(C)c1[N+](=O)[O-]	GPR151 ag 6.1 | GPR151 conf act inactive | GPR119 ag inactive
CC(C)C(=O)N1CCN(c2ccc(NC(=O)CCc3ccccc3)cc2)CC1	none
CCOCCCNC(=O)c1cc([N+](=O)[O-])ccc1Cl	GPR151 ag 23 | GPR151 conf act inactive | GPR119 ag inactive
CC(=O)Nc1c2c(nn1-c1ccc(Cl)cc1)CS(=O)(=O)C2	GPR151 ag 7.8 | GPR151 conf act inactive | GPR119 ag inactive
COc1ccc(SCCCC(=O)Nc2cccc(Cl)c2Cl)cc1	none
O=C1CN(c2ccccc2NC(=O)C2(c3cccs3)CCCC2)CCN1	GPR151 ag 5.0 | GPR151 conf act inactive | GPR119 ag inactive
COc1ccc(C(=O)NC(C)c2nnc(SCC(=O)Nc3ccccc3)n2C)cc1 (stereo unspecified)	GPR151 ag 9.6 | GPR151 conf act inactive | GPR119 ag inactive
CC(C)c1nc2cccnc2n1C1CCN(C(=O)c2n[nH]c3c2CCC3)CC1	GPR151 ag 10.5 | GPR151 conf act inactive | GPR119 ag inactive
Cc1nc2c(C(=O)NCc3ccccn3)cnn2c(C)c1Cc1ccc(F)cc1Cl	none
O=C(COc1ccccc1[N+](=O)[O-])Nc1cccc(Cl)c1N1CCOCC1	GPR151 ag 5.0 | GPR151 conf act inactive | GPR119 ag inactive
CCn1c(C)[n+](CC)c2ccc(S(=O)(=O)C(F)F)cc21	none
CCOc1c(Br)cc(C2Nc3ccc([N+](=O)[O-])cc3C3C=CCC32)cc1OC (stereo unspecified)	none
Cc1ccc(-n2nnnc2-c2nc3ccccc3s2)cc1	none
COc1cc(C(=O)NCc2cc(-c3ccccc3)on2)cc(OC)c1OC	GPR151 ag 6.2 | GPR151 conf act inactive | GPR119 ag inactive
CCOC(=O)c1sc(N/C(=C/C(=O)c2ccccc2)C(=O)O)cc1C	GPR151 ag 9.0 | GPR151 conf act inactive | GPR119 ag inactive
CCOC(=O)C1CCN(c2nc(-c3cccnc3)nc3c2CN(C(C)=O)CC3)CC1	none
O=C(NCc1nc2ccccc2[nH]1)c1cccc(-c2ccccc2)n1	GPR151 ag 7.1 | GPR151 conf act inactive | GPR119 ag inactive
CC1CCCCN1Cc1ccc(C(=O)NCc2cnc3ccccc3c2)c(=O)[nH]1 (stereo unspecified)	GPR151 ag 11 | GPR151 conf act inactive | GPR119 ag inactive
Cc1cc(=O)[nH]c(SCc2cccc(Oc3ccccc3)c2)n1	none
COc1ccccc1CNC(=O)COc1ccc(Br)cc1Cl	GPR151 ag 12 | GPR151 conf act inactive | GPR119 ag inactive
COc1ccc(OC)c(-c2cc(C(=O)Nc3nccs3)c3ccccc3n2)c1	none
CCOc1cc(/C=N/Nc2ccccn2)ccc1OCc1ccc(C(=O)OC)o1	GPR151 ag 5.4 | GPR151 conf act inactive | GPR119 ag inactive
CC(C)(C)C(=O)/C=C(/N)c1ccccn1	none
CCOC(=O)c1cc(-c2ccccc2)oc1CN1CCOCC1	GPR151 ag 8.9 | GPR151 conf act inactive | GPR119 ag inactive
COc1ccc(NC(=O)N(CCCO)Cc2cc3cccc(C)c3[nH]c2=O)cc1	none
Cc1[nH]c(-c2ccc(F)cc2)cc1C(=O)N1CCOCC1	GPR151 ag 5.8 | GPR151 conf act inactive | GPR119 ag inactive
CCC(C)NC(=O)CCc1c(C)nc2nc(C)nn2c1C (stereo unspecified)	none
CCOC(=O)c1cc2c(c(CSc3nc4ccccc4c(=O)n3Cc3ccc4c(c3)OCO4)c1)OCOC2	GPR151 ag 4.9 | GPR151 conf act inactive | GPR119 ag inactive
